# Measurements taken from the supplement of paper PMC10849652.
# Targets with a hit are over-represented here; the source holds about 8,800 in all. About 0.5% of all pairs of compound and target were hits. Values without a mark were called inactive.
# Experiments:
# Test in all cases: log2 fold change, soluble protein after heating vs DMSO (PISA); higher = thermal stabilisation; K562 lysate, 10 uM; active = over 0.2 and 3.5 SD of the protein, either way, in both replicates (recomputed)
# erlotinib = compound: C#Cc1cccc(Nc2ncnc3cc(OCCOC)c(OCCOC)cc23)c1 [erlotinib]
# Outline: (§1)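 K562 pellets were dounce-homogenised in PBS pH 7.4 containing 1 mM MgCl2, and the crude extract, at 1 mg/mL protein, was exposed to 10 μM compound for 30 min. Aliquots were heated for 3 min across 48°C-58°C, pooled, brought to 0.5% NP-40 at 4°C and spun at 21,000xg for 90 min, with the supernatant taken as soluble protein. TMTpro 16plex LC-MS/MS with equalised channel sums quantified that protein. Values are log-two fold changes in thermal stability relative to solvent controls, taken from duplicates.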
# [1] = compound: C/C(=N\NC(=O)C1=CC(=CC=C1)S(=O)(=O)N2CCOCC2)/C3=C(C=CC(=C3)Cl)O
# Outline: as §1
# [2] = compound: C1=CC(=CC=C1C2=NC3=C(N2)C=C(C=C3)C(=O)N)OC4=CC=C(C=C4)Cl
# Outline: as §1
# [3] = compound: C1=CC2=C(C=CC(=C2)/C=C\3/C(=O)NC(=NCC4=CC=CS4)S3)N=C1
# Outline: as §1
# [4] = compound: C1=CC2=NC=CN=C2C=C1/C=C/3\C(=O)NC(=O)S3
# Outline: as §1
# [5] = compound: C1=CC=C(C=C1)C2=NC(=C(N2)C3=CC=NC=C3)C4=CC(=C(C=C4)Cl)O
# Outline: as §1
# [6] = compound: C1=CC=C2C(=C1)C3=NNC4=CC=CC(=C43)C2=O
# Outline: as §1
# [7] = compound: C1CCN(C1)C(=O)NC2=CC=CC(=C2)NC3=NC=C(C(=N3)NCCC4=CN=CN4)Br
# Outline: as §1
# [8] = compound: C1CN(CCC1(CC2=CC=C(C=C2)Cl)N)C3=NC=NC4=C3C=CN4
# Outline: as §1
# IRAK-1-4 Inhibitor I = compound: C1COCCN1CCN2C3=CC=CC=C3N=C2NC(=O)C4=CC(=CC=C4)[N+](=O)[O-] [IRAK-1-4 Inhibitor I]
# Outline: as §1
# ibrutinib = compound: C=CC(=O)N1CCC[C@@H](n2nc(-c3ccc(Oc4ccccc4)cc3)c3c(N)ncnc32)C1 [ibrutinib]
# Outline: as §1
# [9] = compound: CC(=O)c1cnc2ccc(-c3cc(Cl)c(O)c(Cl)c3)nc2c1N[C@H]1CC[C@H](CN(C)C)CC1
# Outline: as §1
# ralimetinib = compound: CC(C)(C)Cn1c(N)nc2ccc(-c3[nH]c(C(C)(C)C)nc3-c3ccc(F)cc3)nc21 [ralimetinib]
# Outline: as §1
# [10] = compound: CC(C)(O)CC(=O)NCCn1ccc2ncnc(Nc3ccc(Oc4cccc(C(F)(F)F)c4)c(Cl)c3)c21
# Outline: as §1
# [11] = compound: CC(C)C1=C2N=C(C=C(N2N=C1)NCC3=CC=CC=C3)NCCCCCCN
# Outline: as §1
# [12] = compound: CC1=C(C(CC(=O)N1)C2=CC=C(C=C2)C(F)(F)F)C(=O)NC3=C(C=C4C(=C3)C=NN4)F
# Outline: as §1
# [13] = compound: CC1=C(C2=C(C=C1)C(=O)C3=CC=CC=C3N2CCCN)C
# Outline: as §1
# [14] = compound: CC1=C(C=C(C=C1)NC(=O)C2=CC(=CC=C2)C(C)(C)C#N)NC3=CC4=C(C=C3)N=CN(C4=O)C
# Outline: as §1
# [15] = compound: CC1=C(C=C(C=C1)NC(=O)C2=CC(=CC=C2)N(C)C)NC(=O)C3=CC=C(C=C3)O
# Outline: as §1
# [16] = compound: CC1=CC=C(C=C1)SC2=C3C=C(SC3=CN=C2)C(=O)N
# Outline: as §1
# Sequence of UniProt P02774 (P02774 whole entry, looked up): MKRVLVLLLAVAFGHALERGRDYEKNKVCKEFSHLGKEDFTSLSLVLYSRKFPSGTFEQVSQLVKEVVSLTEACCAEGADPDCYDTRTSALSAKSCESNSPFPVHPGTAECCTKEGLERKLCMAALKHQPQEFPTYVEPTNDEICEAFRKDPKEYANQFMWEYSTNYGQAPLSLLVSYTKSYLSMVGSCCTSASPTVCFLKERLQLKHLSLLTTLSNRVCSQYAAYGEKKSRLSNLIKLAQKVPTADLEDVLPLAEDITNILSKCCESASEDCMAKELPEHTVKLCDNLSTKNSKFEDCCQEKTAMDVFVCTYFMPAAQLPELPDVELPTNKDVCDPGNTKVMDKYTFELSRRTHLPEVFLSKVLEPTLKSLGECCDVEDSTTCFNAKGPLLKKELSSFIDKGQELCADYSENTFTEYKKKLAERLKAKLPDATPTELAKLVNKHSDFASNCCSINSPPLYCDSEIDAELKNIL
# Sequence of UniProt P51116 (P51116 whole entry, looked up): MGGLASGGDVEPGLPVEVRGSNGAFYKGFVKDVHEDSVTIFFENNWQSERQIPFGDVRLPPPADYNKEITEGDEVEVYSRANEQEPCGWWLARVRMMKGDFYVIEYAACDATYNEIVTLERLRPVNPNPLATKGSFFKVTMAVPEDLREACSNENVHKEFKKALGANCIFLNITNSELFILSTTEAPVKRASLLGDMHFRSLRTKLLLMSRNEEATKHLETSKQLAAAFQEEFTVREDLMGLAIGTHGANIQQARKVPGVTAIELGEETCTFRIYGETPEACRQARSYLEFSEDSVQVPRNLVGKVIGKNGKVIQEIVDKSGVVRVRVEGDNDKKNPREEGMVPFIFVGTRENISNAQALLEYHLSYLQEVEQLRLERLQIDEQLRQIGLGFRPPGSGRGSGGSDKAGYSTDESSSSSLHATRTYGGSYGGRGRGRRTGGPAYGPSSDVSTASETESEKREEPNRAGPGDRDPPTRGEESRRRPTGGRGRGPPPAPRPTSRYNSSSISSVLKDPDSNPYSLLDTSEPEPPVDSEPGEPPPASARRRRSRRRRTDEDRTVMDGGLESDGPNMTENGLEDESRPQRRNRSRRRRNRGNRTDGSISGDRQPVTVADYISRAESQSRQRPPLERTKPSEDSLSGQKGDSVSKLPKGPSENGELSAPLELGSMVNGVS
# Sequence of UniProt O94905 (O94905 whole entry, looked up): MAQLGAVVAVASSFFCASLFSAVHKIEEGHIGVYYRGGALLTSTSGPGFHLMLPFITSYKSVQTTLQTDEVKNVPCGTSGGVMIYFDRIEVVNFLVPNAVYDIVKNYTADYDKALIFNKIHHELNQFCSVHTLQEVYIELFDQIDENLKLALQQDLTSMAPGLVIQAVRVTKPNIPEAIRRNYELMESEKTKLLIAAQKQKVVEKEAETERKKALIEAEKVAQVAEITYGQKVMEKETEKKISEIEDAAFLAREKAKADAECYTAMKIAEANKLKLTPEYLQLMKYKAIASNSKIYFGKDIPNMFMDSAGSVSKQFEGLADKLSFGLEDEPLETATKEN
# Sequence of UniProt P51570 (P51570 whole entry, looked up): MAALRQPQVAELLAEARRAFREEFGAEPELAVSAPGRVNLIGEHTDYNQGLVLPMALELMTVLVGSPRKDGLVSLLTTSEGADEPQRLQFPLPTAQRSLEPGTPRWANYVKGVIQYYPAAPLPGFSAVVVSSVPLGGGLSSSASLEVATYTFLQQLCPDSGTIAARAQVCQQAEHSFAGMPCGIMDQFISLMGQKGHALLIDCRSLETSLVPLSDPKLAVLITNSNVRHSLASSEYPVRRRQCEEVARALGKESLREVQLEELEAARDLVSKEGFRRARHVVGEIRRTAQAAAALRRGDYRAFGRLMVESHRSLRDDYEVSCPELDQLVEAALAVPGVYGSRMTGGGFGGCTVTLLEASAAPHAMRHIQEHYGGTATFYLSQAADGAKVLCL
# Sequence of UniProt Q9P0K8 (Q9P0K8 whole entry, looked up): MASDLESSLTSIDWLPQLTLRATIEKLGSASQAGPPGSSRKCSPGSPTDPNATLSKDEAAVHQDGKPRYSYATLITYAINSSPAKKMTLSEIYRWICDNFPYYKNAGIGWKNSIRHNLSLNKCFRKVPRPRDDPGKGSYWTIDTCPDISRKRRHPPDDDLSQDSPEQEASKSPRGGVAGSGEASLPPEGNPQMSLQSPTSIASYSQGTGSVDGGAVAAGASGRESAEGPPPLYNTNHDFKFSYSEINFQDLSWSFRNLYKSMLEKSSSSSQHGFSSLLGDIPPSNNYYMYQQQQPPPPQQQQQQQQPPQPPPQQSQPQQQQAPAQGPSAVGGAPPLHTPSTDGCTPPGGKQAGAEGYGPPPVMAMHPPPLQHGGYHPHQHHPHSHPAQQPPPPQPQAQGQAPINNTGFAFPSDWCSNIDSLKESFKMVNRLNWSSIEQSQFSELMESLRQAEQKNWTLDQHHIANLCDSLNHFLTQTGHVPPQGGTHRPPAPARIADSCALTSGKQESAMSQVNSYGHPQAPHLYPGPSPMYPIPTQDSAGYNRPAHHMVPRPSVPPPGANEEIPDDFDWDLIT
# Sequence of UniProt P51114 (P51114 whole entry, looked up): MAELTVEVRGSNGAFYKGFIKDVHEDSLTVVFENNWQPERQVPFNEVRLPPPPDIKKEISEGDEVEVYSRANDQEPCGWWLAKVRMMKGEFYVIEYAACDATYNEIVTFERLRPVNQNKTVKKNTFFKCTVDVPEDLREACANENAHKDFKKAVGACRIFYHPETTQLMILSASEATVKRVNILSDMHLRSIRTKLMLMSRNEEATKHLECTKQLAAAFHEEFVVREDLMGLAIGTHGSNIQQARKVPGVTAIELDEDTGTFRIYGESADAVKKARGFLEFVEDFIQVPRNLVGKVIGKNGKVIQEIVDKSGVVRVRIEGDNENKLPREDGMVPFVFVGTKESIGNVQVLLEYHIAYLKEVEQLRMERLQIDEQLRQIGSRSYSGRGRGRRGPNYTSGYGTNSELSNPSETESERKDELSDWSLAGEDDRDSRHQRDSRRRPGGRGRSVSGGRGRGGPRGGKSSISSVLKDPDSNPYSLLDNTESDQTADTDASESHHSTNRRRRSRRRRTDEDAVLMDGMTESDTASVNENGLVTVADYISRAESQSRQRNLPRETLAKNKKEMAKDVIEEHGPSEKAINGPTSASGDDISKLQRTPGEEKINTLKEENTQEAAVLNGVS
# Sequence of UniProt Q8N5C7 (Q8N5C7 whole entry, looked up): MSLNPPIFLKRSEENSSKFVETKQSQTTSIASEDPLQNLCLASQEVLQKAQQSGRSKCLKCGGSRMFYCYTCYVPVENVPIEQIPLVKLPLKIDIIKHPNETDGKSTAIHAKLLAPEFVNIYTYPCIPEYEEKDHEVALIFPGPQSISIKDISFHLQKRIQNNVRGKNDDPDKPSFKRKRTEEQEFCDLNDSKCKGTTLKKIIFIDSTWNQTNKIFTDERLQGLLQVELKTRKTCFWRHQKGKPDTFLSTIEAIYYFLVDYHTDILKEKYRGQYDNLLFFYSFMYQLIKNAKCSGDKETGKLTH
# Sequence of UniProt Q13347 (Q13347 whole entry, looked up): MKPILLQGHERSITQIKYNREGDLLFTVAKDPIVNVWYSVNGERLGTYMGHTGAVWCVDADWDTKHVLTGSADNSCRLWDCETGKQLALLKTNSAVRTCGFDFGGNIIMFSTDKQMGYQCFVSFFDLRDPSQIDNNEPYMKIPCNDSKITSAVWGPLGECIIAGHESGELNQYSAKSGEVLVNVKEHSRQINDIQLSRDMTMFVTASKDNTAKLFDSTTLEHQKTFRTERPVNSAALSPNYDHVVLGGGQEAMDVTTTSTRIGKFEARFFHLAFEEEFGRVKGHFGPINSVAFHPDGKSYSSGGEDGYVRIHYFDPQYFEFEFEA
# Sequence of UniProt Q14153 (Q14153 whole entry, looked up): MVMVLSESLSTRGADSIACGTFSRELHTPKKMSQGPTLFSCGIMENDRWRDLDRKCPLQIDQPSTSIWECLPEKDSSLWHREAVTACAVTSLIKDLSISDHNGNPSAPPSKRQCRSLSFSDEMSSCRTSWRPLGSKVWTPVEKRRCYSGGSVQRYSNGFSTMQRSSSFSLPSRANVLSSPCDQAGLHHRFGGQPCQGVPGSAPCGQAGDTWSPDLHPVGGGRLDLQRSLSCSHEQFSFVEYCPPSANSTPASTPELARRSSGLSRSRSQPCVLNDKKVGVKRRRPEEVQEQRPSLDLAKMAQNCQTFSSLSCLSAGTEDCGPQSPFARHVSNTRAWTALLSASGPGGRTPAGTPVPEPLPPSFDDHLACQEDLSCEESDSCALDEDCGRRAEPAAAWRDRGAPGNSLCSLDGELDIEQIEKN
# Sequence of UniProt Q9Y6B2 (Q9Y6B2 whole entry, looked up): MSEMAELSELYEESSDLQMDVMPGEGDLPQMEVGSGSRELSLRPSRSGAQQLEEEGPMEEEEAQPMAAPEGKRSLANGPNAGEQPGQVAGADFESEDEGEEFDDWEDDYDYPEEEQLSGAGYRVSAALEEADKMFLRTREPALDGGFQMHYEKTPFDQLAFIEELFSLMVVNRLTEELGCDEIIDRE
# Sequence of UniProt P28676 (P28676 whole entry, looked up): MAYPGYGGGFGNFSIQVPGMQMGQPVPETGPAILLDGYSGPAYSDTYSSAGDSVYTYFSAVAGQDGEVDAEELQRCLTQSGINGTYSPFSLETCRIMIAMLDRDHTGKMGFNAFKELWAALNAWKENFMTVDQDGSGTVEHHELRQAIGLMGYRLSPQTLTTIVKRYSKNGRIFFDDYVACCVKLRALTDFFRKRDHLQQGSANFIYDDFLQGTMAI
# Sequence of UniProt P26378 (P26378 whole entry, looked up): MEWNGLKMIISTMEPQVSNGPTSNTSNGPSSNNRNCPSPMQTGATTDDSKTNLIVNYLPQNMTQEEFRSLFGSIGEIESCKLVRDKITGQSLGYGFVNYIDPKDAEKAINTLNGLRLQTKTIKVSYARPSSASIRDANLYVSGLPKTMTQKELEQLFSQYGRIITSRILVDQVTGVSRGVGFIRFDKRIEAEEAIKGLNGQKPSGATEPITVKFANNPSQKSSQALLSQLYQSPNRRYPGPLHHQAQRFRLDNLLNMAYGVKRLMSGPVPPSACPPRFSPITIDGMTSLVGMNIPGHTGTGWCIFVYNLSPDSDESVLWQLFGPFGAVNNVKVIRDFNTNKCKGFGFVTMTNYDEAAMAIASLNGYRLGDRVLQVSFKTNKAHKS
Target,log2 fold change (erlotinib),log2 fold change [1],log2 fold change [2],log2 fold change [3],log2 fold change [4],log2 fold change [5],log2 fold change [6],log2 fold change [7],log2 fold change [8],log2 fold change (IRAK-1-4 Inhibitor I),log2 fold change (ibrutinib),log2 fold change [9],log2 fold change (ralimetinib),log2 fold change [10],log2 fold change [11],log2 fold change [12],log2 fold change [13],log2 fold change [14],log2 fold change [15],log2 fold change [16]
EIF3I (UniProt Q13347),0.013,0.033,-0.029,0.001,0.022,0,-0.026,0.004,-0.007,-0.039,0.018,-0.019,0.035,0.046,0.032,0.003,0.013,0.009,0.056,0.022
FXR1 (UniProt P51114),0.041,0.012,-0.039,-0.011,-0.024,0.002,-0.082,-0.015,-0.008,-0.057,0.023,-0.011,-0.017,0.032,0.002,0.014,-0.006,-0.01,0.02,0.016
GAA (UniProt P10253),0.077,0.046,0.054,-0.041,-0.005,0.006,-0.208,0.007,0.092,0.025,0.013,-0.011,0.054,-0.133,0.009,0.142,,0.028,0.036,-0.084
DTWD1 (UniProt Q8N5C7),0.01,0.082,-0.039,-0.004,-0.048,-0.025,0.039,0.01,0.047,-0.01,0.013,0.032,0.005,0.005,0.034,0.058,-0.019,0,-0.02,-0.027
GAPDH (UniProt P04406),-0.007,-0.032,0.031,0.006,-0.006,-0.005,0.028,0.027,-0.034,0.003,0.037,0.021,-0.006,0.02,0.008,-0.01,-0.008,-0.037,-0.014,0.009
FBXO22 (UniProt Q8NEZ5),0.042,-0.022,0.048,0.016,0.02,-0.002,-0.01,0.029,0.049,0.007,-0.03,0.017,0.003,-0.06,-0.078,-0.026,-0.006,0.016,0,-0.014
ERLIN2 (UniProt O94905),-0.028,0.051,-0.1,-0.002,-0.047,-0.019,-0.031,-0.039,0.006,-0.013,0.033,-0.028,0.026,-0.023,-0.023,-0.012,-0.031,-0.016,0.066,-0.014
FXR2 (UniProt P51116),0.018,0.026,-0.01,-0.042,0.022,-0.029,-0.092,-0.085,0.003,-0.075,0.027,-0.008,0.028,0.004,0.026,0.024,0.004,-0.005,-0.018,0.011
GALK1 isoform 2 (UniProt P51570),0.021,0.022,0.01,-0.076,-0.024,-0.015,-0.031,0.023,0.058,0.042,0.002,0.032,-0.013,-0.001,-0.006,-0.021,-0.026,0.002,-0.001,0.04
FAM53B (UniProt Q14153),0.057,-0.087,-0.03,0.015,-0.004,-0.047,-0.024,-0.034,0.006,0.203,0.037,,-0.299,-0.084,0.037,0.098,0.161,-0.07,-0.263,
GAPVD1 (UniProt Q14C86),,,,,-0.016,,,,,,0.086,0.317,,,,,,,,-0.666
EPB41 isoform 4 (UniProt P11171),-0.128,,-0.054,,,-0.012,,,,0.002,,0.048,-0.056,-0.018,0.148,-0.012,,0.042,-0.001,-0.004
FAM111A (UniProt Q96PZ2),-0.025,-0.04,-0.01,0.002,,-0.088,-0.088,0.046,0.022,-0.088,,0.171,0.116,0.083,0.125,,-0.106,-0.093,0.022,-0.244
GCA (UniProt P28676),-0.115,,-0.037,,,,,,,,,-0.134,,,0.191,0.173,,,,0.123
EHHADH (UniProt Q08426),-0.05,,0.08,,-0.029,0.007,,0.045,-0.106,-0.09,0.059,-0.023,0.021,-0.084,-0.016,-0.003,0.128,-0.027,0.031,0.008
FOXJ2 (UniProt Q9P0K8),0.102,,0.056,,0.139,0.026,,0.138,-0.036,-0.03,-0.045,,0.02,-0.035,0.091,0.041,-0.129,,0.108,
ELAVL4 (UniProt P26378),0.073,0.047,-0.063,-0.047,,0.015,0.002,0.029,0.036,-0.012,,-0.04,0.065,0.064,0.026,-0.061,-0.01,-0.005,-0.026,0.073
EID1 (UniProt Q9Y6B2),0.089,,-0.172,,,0.096,,0.064,0.091,0.044,,,-0.06,-0.042,-0.173,0.05,-0.116,,-0.008,
GC isoform 3 (UniProt P02774),,0.039,,-0.019,,-0.199,0.012,0.051,0.055,0.15,,,0.051,-0.559 (active),,,-0.148,-0.087,-0.101,
